Assay results from PubChem BioAssay (EPA / NIEHS).
Several values for one entry are separate records, joined by “and”; a condition that tells them apart may be missing. Equal entries are not always repeated. More than one record can exist for a structure, and the calls need not agree. Activity calls are given as the source filed them. How the source made its calls: active means hit-call score of the fitted dose curve at least 0.9, where 1 is the maximum; inactive means score below 0.9.

What was measured:
[1] = read-out: Macrophage colony-stimulating factor (MCSF), CSF1 (gene 1435); test: BSK_hDFCGF_MCSF: BioMAP Diversity Plus: hDFCGF Assay for Macrophage colony-stimulating factor (MCSF) Biomarker Activity (AID 2283060); conditions: primary human foreskin fibroblasts; actives raise or lower the signal
How it was run: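 Human foreskin fibroblast primary cultures; M-CSF measured by ELISA 24 hours after chemical dosing. Bidirectional fitting relative to DMSO, with overt cytotoxicity tracked by parallel SRB total-protein staining (0.1% SRB, 10% TCA fixation, 560 nm).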

[2] = read-out: TIMP metallopeptidase inhibitor 1 (TIMP1), TIMP1 (gene 7076); test: BSK_hDFCGF_TIMP1: BioMAP Diversity Plus: hDFCGF Assay for TIMP metallopeptidase inhibitor 1 (TIMP1) Biomarker Activity (AID 2283062); conditions: primary human foreskin fibroblasts; actives raise or lower the signal
How it was run: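 Human foreskin fibroblast primary cultures dosed for 24 h; secreted/surface TIMP-1 quantified by ELISA. Bidirectional curve fitting against DMSO baseline; cytotoxicity tracked in parallel cultures by SRB total-protein staining.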

[3] = read-out: Monokine induced gamma interferon (MIG), CXCL9 (gene 4283); test: BSK_hDFCGF_MIG: BioMAP Diversity Plus: hDFCGF Assay for Monokine induced gamma interferon (MIG) Biomarker Activity (AID 2283063); conditions: primary human foreskin fibroblasts; actives raise or lower the signal
How it was run: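 MIG/CXCL9 measured by ELISA 24 h after dosing primary human skin fibroblasts. Activity fitted in both directions against DMSO controls. Cytotoxicity was checked in parallel cultures by SRB staining read at 560 nm.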

[4] = read-out: Matrix Metallopeptidase 1 (MMP1), MMP1 (gene 4312); test: BSK_hDFCGF_MMP1: BioMAP Diversity Plus: hDFCGF Assay for Matrix Metallopeptidase 1 (MMP1) Biomarker Activity (AID 2283064); conditions: primary human foreskin fibroblasts; actives raise or lower the signal
How it was run: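 MMP1 levels quantified by ELISA 24 h after dosing human dermal fibroblast cultures, with parallel SRB total-protein staining for overt cytotoxicity. Data fitted in both directions against DMSO baseline.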

[5] = read-out: Vascular cell adhesion molecule 1 (VCAM1), VCAM1 (gene 7412); test: BSK_hDFCGF_VCAM1: BioMAP Diversity Plus: hDFCGF Assay for Vascular cell adhesion molecule 1 (VCAM1) Biomarker Activity (AID 2283065); conditions: primary human foreskin fibroblasts; actives raise or lower the signal;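 on AC50: VCAM-1 protein level quantified by ELISA after 24 h chemical exposure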
How it was run: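 Human foreskin fibroblast primary cells dosed with chemical, VCAM-1 measured by ELISA at 24 h. Bidirectional curve fitting relative to DMSO as negative control/baseline.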

[6] = read-out: Plasminogen activator inhibitor-1 (PAI1), SERPINE1 (gene 5054); test: BSK_hDFCGF_PAI1: BioMAP Diversity Plus: hDFCGF Assay for Plasminogen activator inhibitor-1 (PAI1) Biomarker Activity (AID 2283066); conditions: primary human foreskin fibroblasts; actives raise or lower the signal
How it was run: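 PAI-1 levels in human dermal foreskin fibroblasts were quantified by ELISA 24 h after dosing, with gain or loss analysed against DMSO. Overt cytotoxicity was checked by sulforhodamine B total-protein staining in parallel cultures.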

[7] = read-out: Intercellular Adhesion Molecule 1 (ICAM1), ICAM1 (gene 3383); test: BSK_KF3CT_ICAM1: BioMAP Diversity Plus: KF3CT Assay for Intercellular Adhesion Molecule 1 (ICAM1) Biomarker Activity (AID 2283067); conditions: primary human keratinocytes with fibroblasts; actives raise or lower the signal
How it was run: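 Human keratinocyte–foreskin fibroblast co-culture was treated for 24 h. Cell-surface ICAM-1 was quantified by ELISA, fitted bidirectionally relative to DMSO. Cytotoxicity was checked in parallel cultures by SRB total-protein staining.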

[8] = read-out: Interferon-gamma inducible Protein 10 (IP10), CXCL10 (gene 3627); test: BSK_KF3CT_IP10: BioMAP Diversity Plus: KF3CT Assay for Interferon-gamma inducible Protein 10 (IP10) Biomarker Activity (AID 2283068); conditions: primary human keratinocytes with fibroblasts; actives raise or lower the signal
How it was run: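 In a primary skin co-culture of keratinocytes and fibroblasts, IP-10 is quantified by ELISA at 24 h after dosing. SRB staining of parallel wells monitors overt toxicity. Curves are fitted both directions against DMSO.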

[9] = BSK_KF3CT_SRB: Viability Assessment in the BioMAP Diversity Plus: KF3CT Assay (AID 2283069); conditions: primary human keratinocytes with fibroblasts;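 further: read 24 h after compound addition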
How it was run: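 Cytotoxicity was gauged by SRB staining (0.1% SRB, 10% TCA fixation, 560 nm) of parallel cultures at 24 h. The cells were primary human skin keratinocytes co-cultured with fibroblasts, and activity was fitted in both directions against DMSO.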

[10] = read-out: Interleukin-1 alpha (IL1a), IL1A (gene 3552); test: BSK_KF3CT_IL1a: BioMAP Diversity Plus: KF3CT Assay for Interleukin-1 alpha (IL1a) Biomarker Activity (AID 2283070); conditions: primary human keratinocytes with fibroblasts; actives raise or lower the signal
How it was run: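 IL-1a was detected by ELISA 24 h after chemical treatment of a co-culture of human skin keratinocytes and foreskin fibroblasts. Gain or loss of signal was fitted against the DMSO baseline.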

[11] = read-out: TIMP metallopeptidase inhibitor 2 (TIMP2), TIMP2 (gene 7077); test: BSK_KF3CT_TIMP2: BioMAP Diversity Plus: KF3CT Assay for TIMP metallopeptidase inhibitor 2 (TIMP2) Biomarker Activity (AID 2283071); conditions: primary human keratinocytes with fibroblasts; actives raise or lower the signal
How it was run: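 TIMP-2 measured by ELISA at 24 h in human keratinocyte/fibroblast primary co-cultures exposed to chemicals. Both increases and decreases were fitted against DMSO. Parallel cultures were stained with SRB for total protein as an overt-cytotoxicity check.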

[12] = read-out: C-C motif chemokine 2 (Homo sapiens) (UniProt P13500); test: BSK_KF3CT_MCP1: BioMAP Diversity Plus: KF3CT Assay for Monocyte Chemoattractant Protein 1 (MCP1/CCL2) Biomarker Activity (AID 2283073); conditions: primary human keratinocytes with fibroblasts; actives raise or lower the signal
How it was run: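 Human keratinocyte–foreskin fibroblast co-culture; MCP-1 measured by ELISA 24 h after dosing. Bidirectional fit vs DMSO; cytotoxicity tracked by SRB total protein in parallel cultures.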

[13] = read-out: Matrix Metallopeptidase 9 (MMP9), MMP9 (gene 4318); test: BSK_KF3CT_MMP9: BioMAP Diversity Plus: KF3CT Assay for Matrix Metallopeptidase 9 (MMP9) Biomarker Activity (AID 2283074); conditions: primary human keratinocytes with fibroblasts; actives raise or lower the signal;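 on AC50: MMP9 protein level quantified by ELISA in the co-culture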
How it was run: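 MMP-9 quantified by ELISA after 24 h chemical treatment of primary human skin keratinocyte/fibroblast co-cultures; gain or loss fitted against DMSO, with parallel SRB staining (0.1% SRB, 560 nm) for overt cytotoxicity.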

[14] = read-out: urokinase plasminogen activator (uPA), PLAU (gene 5328); test: BSK_KF3CT_uPA: BioMAP Diversity Plus: KF3CT Assay for urokinase plasminogen activator (uPA) Biomarker Activity (AID 2283075); conditions: primary human keratinocytes with fibroblasts; actives raise or lower the signal
How it was run: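 ELISA read-out of uPA 24 h after dosing human skin keratinocytes co-cultured with foreskin fibroblasts. Signal change fitted both ways relative to DMSO; sulforhodamine B on parallel cultures marks overt cytotoxicity.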

CD40, CD40 (gene 958) = test: BSK_LPS_CD40: BioMAP Diversity Plus: LPS Assay for CD40 Biomarker Activity (AID 2283076); conditions: primary human HUVEC with PBMC; actives raise or lower the signal
How it was run: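 HUVEC plus PBMC co-culture stimulated with LPS; CD40 quantified by ELISA 24 h after compound dosing. Fitting was bidirectional relative to DMSO. SRB staining of parallel cultures flagged overt cytotoxicity.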

[15] = read-out: E-selectin (Homo sapiens) (UniProt P16581); test: BSK_LPS_Eselectin: BioMAP Diversity Plus: LPS Assay for Eselectin Biomarker Activity (AID 2283077); conditions: primary human HUVEC with PBMC; actives raise or lower the signal
How it was run: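 Human umbilical vein endothelial cells co-cultured with PBMC under LPS stimulation; cell-surface E-selectin measured by ELISA 24 h after dosing. Change in either direction versus DMSO, with SRB total-protein staining in parallel cultures for cytotoxicity.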

[16] = read-out: Interleukin-8 (IL8), CXCL8 (gene 3576); test: BSK_LPS_IL8: BioMAP Diversity Plus: LPS Assay for Interleukin-8 (IL8) Biomarker Activity (AID 2283078); conditions: primary human HUVEC with PBMC; actives raise or lower the signal
How it was run: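 Human umbilical vein endothelial cells co-cultured with PBMC, LPS-stimulated, exposed to compound for 24 h. IL-8 quantified by ELISA; fitted in both directions against DMSO, with SRB total-protein staining of parallel cultures for cytotoxicity.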

[17] = BSK_LPS_SRB: Viability Assessment in the BioMAP Diversity Plus: LPS Assay (AID 2283079); conditions: primary human HUVEC with PBMC;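 further: total protein by sulforhodamine B absorbance as a cytotoxicity measure; measured one day after compound addition; fitted in both directions against DMSO so loss or gain of signal counts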
How it was run: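 Co-culture of human umbilical vein endothelial cells and PBMC, read 24 h after dosing. Total protein by 0.1% SRB staining after 10% TCA fixation, absorbance at 560 nm; bidirectional fit against DMSO.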

[18] = read-out: Transforming growth factor beta 1 (TGFb1), TGFB1 (gene 7040); test: BSK_KF3CT_TGFb1: BioMAP Diversity Plus: KF3CT Assay for Transforming growth factor beta 1 (TGFb1) Biomarker Activity (AID 2283072); conditions: primary human keratinocytes with fibroblasts; actives raise or lower the signal
How it was run: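 ELISA quantifies TGF-b1 at 24 h post-dose in a primary human skin co-culture of keratinocytes and fibroblasts, with gain or loss judged against DMSO. Parallel SRB total-protein staining flags overt cytotoxicity.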

Measured: AC50

E-selectin (Homo sapiens), sequence (P16581 whole entry, looked up): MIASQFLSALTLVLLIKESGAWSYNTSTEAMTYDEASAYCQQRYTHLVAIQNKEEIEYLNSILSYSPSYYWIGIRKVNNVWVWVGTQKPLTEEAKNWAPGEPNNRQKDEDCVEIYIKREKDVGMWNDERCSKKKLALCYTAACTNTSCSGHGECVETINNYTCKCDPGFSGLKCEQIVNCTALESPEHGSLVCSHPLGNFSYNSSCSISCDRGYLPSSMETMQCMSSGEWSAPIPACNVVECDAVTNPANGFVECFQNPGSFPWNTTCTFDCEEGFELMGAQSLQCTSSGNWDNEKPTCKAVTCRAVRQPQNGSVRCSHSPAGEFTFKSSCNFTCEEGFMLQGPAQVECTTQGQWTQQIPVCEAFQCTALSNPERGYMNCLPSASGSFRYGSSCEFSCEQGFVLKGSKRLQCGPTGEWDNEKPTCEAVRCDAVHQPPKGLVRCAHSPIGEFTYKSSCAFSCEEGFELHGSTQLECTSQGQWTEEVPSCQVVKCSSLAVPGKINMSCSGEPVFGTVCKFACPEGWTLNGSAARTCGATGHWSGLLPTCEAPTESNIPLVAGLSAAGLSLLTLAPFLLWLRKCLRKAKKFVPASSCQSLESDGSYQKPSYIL

C1CC2OC2CC1C1CO1 (stereo not drawn)
not listed: [18]
inactive: all other assays above

NS(=O)(=O)C(F)(F)C(F)(F)C(F)(F)C(F)(F)C(F)(F)C(F)(F)C(F)(F)C(F)(F)F
active: [1] 14.8 µM and 8.52 µM and 8.29 µM | [2] 34.4 µM and 53.2 µM and 54.7 µM | [3] 29.4 µM and 9.34 µM and 11 µM | [4] 30.7 µM and 15.3 µM and 17.5 µM | [5] 17.3 µM and 9.88 µM and 7.69 µM | [6] 27.7 µM and 15.4 µM and 21.1 µM | [7] 32 µM and 43.5 µM and 54 µM | [8] 13 µM and 32.4 µM and 37.3 µM | [9] 30.1 µM and 45.6 µM and 21.4 µM | [10] 29.4 µM and 43.8 µM and 44.6 µM | [11] 26 µM and 40.7 µM and 44.4 µM | [12] 33.4 µM and 48.9 µM and 52.2 µM | [13] 12.2 µM and 19.9 µM and 20.4 µM | [14] 13.5 µM and 20.9 µM and 21.5 µM | CD40, CD40 (gene 958) 23.9 µM and 39.6 µM and 39.1 µM | [15] 29.7 µM and 54.3 µM and 58.5 µM | [16] 30.1 µM and 45.6 µM and 49.8 µM

CC1=C2C[C@H]3[C@@H](CC=C4C[C@@H](O)CC[C@@]43C)[C@@H]2CC[C@]12O[C@@H]1C[C@H](C)CN[C@H]1[C@H]2C
inactive: all assays above

CCNc1nc(NC(C)C)nc(SC)n1
not listed: [18]
inactive: all other assays above

O=S(=O)(O)C(F)(F)C(F)(F)C(F)(F)C(F)(F)C(F)(F)C(F)(F)F
active: [16] 14.6 µM and 43.9 µM
inactive: [1] | [2] | [3] | [4] | [5] | [6] | [7] | [8] | [9] | [10] | [11] | [18] | [12] | [13] | [14] | CD40, CD40 (gene 958) | [15] | [16]

CN(C)CCO
not listed: [17] | [18]
inactive: all other assays above
